From PubChem BioAssay (NCATS)
Records with an inconclusive call do not appear. The source made the active and inactive calls. Calls follow the shape of the dose curve; as a rule, active = well fitted cell-killing curve with a large enough effect; inconclusive = small, poorly fitted or top-dose-only effect, or effect the other way; inactive = flat fitted curve, though single readings scatter. Where a SMILES comes first, the peptide text is derived from it. The star is where a group is joined. AMC = Cc1cc(=O)oc2cc(N*)ccc12; Cbz = O=C(OCc1ccccc1)*

How the values were obtained:
Experiment in all cases: Primary qHTS to identify gynecologic anti-cancer compounds using libraries of approved drugs and bioactive compounds (AID 1345084); also: nearly all actives have a fitted effect of over 55% in size
Conditions in all cases: Gynecologic cancer cell panel viability, ATPlite luminescence, 48 h; series mostly up to 57.5 µM
[1] = tested on: OV90
Procedure, shortened: (§1)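 Measured: luminescence after ATPlite addition (15 min, RT). Exposure: 48 h, 37 C, 5% CO2.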

[2] = tested on: PA-1
Procedure, shortened: as §1

[3] = tested on: SKOV3
Procedure, shortened: as §1

[4] = tested on: Tov-21-G
Procedure, shortened: as §1

[5] = tested on: Tov112D
Procedure, shortened: as §1
% is scaled to controls: 0 for no effect and ±100 for the full control effect.

CC1(C)CC=C(C#Cc2ccccc2)c2cc(/C=C/c3ccc(C(=O)O)cc3)ccc21
inactive: Potency [1] | Potency [2] | Potency [3] | Potency [4] | Potency [5]

C/C=C1/[C@H](O[C@@H]2O[C@H](CO)[C@@H](O)[C@H](O)[C@H]2O)OC=C2C(=O)O[C@@H]3C[C@@H](C(C)CO)[C@H](COC(=O)C[C@H]21)[C@H]3C (stereo not given in full)
inactive: Potency [1] | Potency [2] | Potency [3] | Potency [4] | Potency [5]

COc1cc(C)c(C(=O)OC2C(C)OC(OC3CCC(C)C4C3C=C(C)C3/C(C)=C\CC/C(C)=C/C5(C)C=C(C(=O)O)C(C)CC56OC(=O)/C(=C(\O)C34C)C6=O)C(O)C2O)c(OC)c1 (stereo not given)
inactive: activity change, negative = cytotoxicity [1] 2.6% [at 11.6 µM] | activity change, negative = cytotoxicity [2] -4.04% [at 11.6 µM] | activity change, negative = cytotoxicity [3] -6.42% [at 11.6 µM] | activity change, negative = cytotoxicity [4] 1.13% [at 11.6 µM] | activity change, negative = cytotoxicity [5] 1.96% [at 11.6 µM]

OC[C@H]1O[C@@H](OCCc2ccccc2)[C@H](O)[C@@H](O)[C@@H]1O
inactive: Potency [1] | Potency [2] | Potency [3] | Potency [4] | Potency [5]

CC1(O)CCC2C(C3C1CCC3(C)O)C2(C)C (stereo not given)
inactive: Potency [1] | Potency [2] | Potency [3] | Potency [4] | Potency [5]

Cc1cc(=O)oc2cc(NC(=O)[C@H](CCC(=O)O)NC(=O)[C@H](CC(C)C)NC(=O)[C@H](CC(C)C)NC(=O)OCc3ccccc3)ccc12 (Cbz-Leu-Leu-Glu-{AMC})
inactive: Potency [1] | Potency [2] | Potency [3] | Potency [4] | Potency [5]

CC(O)C(=O)/C=C/C=C/C(=O)OC1C=C2COC(=O)C2(O)C2(C)CCCC(C)(C)C12 (stereo not given)
inactive: Potency [1] | Potency [2] | Potency [3] | Potency [4] | Potency [5]

COC(=O)[C@]1(C)CCC[C@@]2(C)[C@@H]3CC[C@@H]4C[C@@]3(CC[C@@H]21)C[C@H]4C(=O)O
inactive: Potency [1] | Potency [2] | Potency [3] | Potency [4] | Potency [5]

CC1=CC(=O)CC(C)(C)C1/C=C/C(C)OC1OC(COC2OCC(O)C(O)C2O)C(O)C(O)C1O (stereo not given)
inactive: Potency [1] | Potency [2] | Potency [3] | Potency [4] | Potency [5]

COCCCc1sc(-c2ccccc2)nc1C(=O)Nc1ccccc1-c1nc2cc(CN3CCCC3)cnc2s1
inactive: Potency [1] | Potency [2] | Potency [3] | Potency [4] | Potency [5]

C=C1CC2C(C)(CCC(=O)O)C(C(C)(C)O)CCC2(C)C2(C(=O)OC)C(=O)C(C)(O)C(=O)C12C (stereo not given)
inactive: Potency [1] | Potency [2] | Potency [3] | Potency [4] | Potency [5]

COc1cc(CC2COC(c3ccc(OC4OC(CO)C(O)C(O)C4O)c(OC)c3)C2CO)ccc1O (stereo not given)
inactive: Potency [1] | Potency [2] | Potency [3] | Potency [4] | Potency [5]

O=C(/C=C/c1ccc(O)c(O)c1)O[C@@H]1[C@@H](O)[C@H](OC2CCCCC2O)O[C@H](CO)[C@H]1O (stereo not given in full)
inactive: Potency [1] | Potency [2] | Potency [3] | Potency [4] | Potency [5]

C[C@@H]1O[C@@H](O[C@@H]2[C@@H](O)[C@H](O[C@H]3[C@H](O[C@H]4CC[C@@]5(C)C(CC[C@]6(C)C5CC=C5[C@@H]7CC(C)(C)CC[C@]7(C(=O)O[C@@H]7O[C@H](CO)[C@@H](O)[C@H](O)[C@H]7O)CC[C@]56C)C4(C)C)O[C@H](C(=O)O)[C@@H](O)[C@@H]3O)OC[C@H]2O)[C@H](O)[C@H](O)[C@H]1O (stereo not given in full)
inactive: activity change, negative = cytotoxicity [1] 0.961% [at 11.6 µM] | activity change, negative = cytotoxicity [2] 4.95% [at 11.6 µM] | activity change, negative = cytotoxicity [3] 20.4% [at 11.6 µM] | activity change, negative = cytotoxicity [4] 1.4% [at 11.6 µM] | activity change, negative = cytotoxicity [5] 6.86% [at 11.6 µM]

CC(=O)NC1CC(=O)C23C(=O)NC(Cc4c[nH]c5ccccc45)C2C(C)=C(C)C(O)C3/C=C/CC(C)/C=C(/C)C(O)C1O (stereo not given)
inactive: Potency [1] | Potency [2] | Potency [3] | Potency [4] | Potency [5]

O=C(CCc1ccccc1)c1c(O)c([C@@H]2O[C@H](CO)[C@@H](O)[C@H](O)[C@H]2O)c(O)c([C@@H]2O[C@H](CO)[C@@H](O)[C@H](O)[C@H]2O)c1O
inactive: Potency [1] | Potency [2] | Potency [3] | Potency [4] | Potency [5]

Cc1cn(C[C@H](N)C(=O)O)c(=O)n(Cc2ccsc2C(=O)O)c1=O
inactive: Potency [1] | Potency [2] | Potency [3] | Potency [4] | Potency [5]

C=C1CC[C@@]2(OC1)O[C@H]1CC3[C@@H]4CC=C5C[C@@H](O)C[C@@H](O[C@@H]6OC[C@H](O)[C@H](O)[C@H]6O[C@@H]6O[C@@H](C)[C@H](O)[C@@H](O)[C@H]6O)[C@]5(C)C4CC[C@]3(C)[C@H]1[C@@H]2C (stereo not given in full)
inactive: Potency [1] | Potency [2] | Potency [3] | Potency [4] | Potency [5]
